# HCV inh = qHTS Assay for Inhibitors of Hepatitis C Virus (HCV); Huh7.5.1 HCVcc-Cre infection, luciferase reporter, 44 h; hit rate 3.4% among 340,000; Potency, µM (doses to about 41.8 µM), without a hit: at the top dose activity change, negative = inhibition, actives largely listed as inhibitors; note: potency is the fitted concentration of half-maximal effect
#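 Infectious HCVcc-Cre (~0.5 moi) was added to cells just after compound, with cells seeded 4 h earlier at 1,000 per well. Luciferase activity after 44 h culture reported infection; substrate was incubated 15 min at room temperature before reading.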
# Sm TGR block = qHTS Assay for the Inhibitors of Schistosoma Mansoni Peroxiredoxins. purified TGR, DTNB reduction, TNB absorbance 405 nm. hit rate 3% among 360,000. Potency, µM (highest dose often 114 µM), for inactives: at the top dose activity change, negative = inhibition, usual class: inhibitors. AID 485364, 2010; note: potency is the fitted concentration of half-maximal effect; nearly all actives have a fitted effect of over 60% in size
#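 First, TGR (20 nM dispensed) and NADPH were mixed with compound. Second, a 15 min room-temperature incubation followed. Third, further NADPH and then DTNB were added to start the reaction. Finally, TNB absorbance was monitored kinetically.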
# VACV mCherry inh = qHTS for Stage-Specific Inhibitors of Vaccinia Orthopoxvirus: mCherry Reporter Primary qHTS | Potency, µM (highest dose often 36.5 µM), for inactives: at the top dose activity change, negative = inhibition, hits mostly inhibitors | Vaccinia virus mCherry reporter infection, fluorescence | hit rate 0.63% among 310,000 | AID 720579, 2013; calls by dose curve; tested in A549 cells; note: potency is the fitted concentration of half-maximal effect; nearly all actives have a fitted effect of over 35% in size
# FMDV antiviral = High Throughput Screening for Foot and Mouth Disease Virus Antivirals | FMDV antiviral cell-based qHTS | Potency, µM (highest dose often 57.9 µM), for the others: at the top dose activity change, negative = inhibition, actives largely listed as inhibitors | hit rate 1.2% among 410,000 | AID 1159524, 2015; calls by dose curve; tested in HEK293T cells; note: read-out not given here; potency is the fitted concentration of half-maximal effect; nearly all actives have a fitted effect of over 45% in size
# HCMV inh = qHTS Assay for inhibitors of the human cytomegalovirus (HCMV); HFF cells, HCMV-luciferase reporter, 72 h; hits give low values; activity change, negative = inhibition, % at 57.5 µM; hit rate 4.5% among 410,000; in the data active = activity change below about -60%; inconclusive = no clear call, values can overlap the other calls; inactive = above about -39%
#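 Two compound doses tested in HFFs infected with HCMV-luciferase, MOI 1 PFU/cell, 72 h at 37C. Lysate luminescence read with OneGlo; data normalized against buffer-only and 10uM Salinomycin inhibitor controls.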
# VACV Venus inh = qHTS for Stage-Specific Inhibitors of Vaccinia Orthopoxvirus: Venus Reporter Primary qHTS; Vaccinia virus Venus reporter expression, fluorescence; Potency, µM (top dose mostly 36.5 µM), for inactives: at the highest dose activity change, negative = inhibition, usual class: inhibitors; hit rate 0.46% among 330,000; AID 720580, 2013; calls by dose curve; tested in A549 cells; note: potency is the fitted concentration of half-maximal effect; nearly all actives have a fitted effect of over 30% in size
# * marks the source's active call; other numbers are inactive results; i = inactive; ? = inconclusive; · = no result shown; [ ] = dose if it differs, or a comment. The list is not random: actives were taken first. Their share in the collection is about 9.3%. Unless noted, calls come from the whole dose curve; as a rule, active = well fitted curve in the direction sought with a large enough effect; inconclusive = small, poorly fitted or top-dose-only effect, or another doubt; inactive = no such curve, though single readings can be large; an effect the other way counts as inactive or inconclusive. % is set by controls: 0 for no effect and ±100 for the full control effect.
SMILES,HCV inh,Sm TGR block,VACV mCherry inh,FMDV antiviral,HCMV inh,VACV Venus inh
O=C(NCCc1ccccc1)c1ccccc1SCC(=O)N1CCCC1,18%,-25%,-13%,31%,41,-10%
C/C(=C\c1ccc(N(C)C)cc1)[N+](=O)[O-],?,0%,·,14µM*,-102*,·
O=C(OCc1ccccc1)N1CCC2CC1c1cc(/C=C/CCCSc3ncccn3)ccc12 (stereo not drawn),·,·,-2%,-5%,26,-20%
Cc1cccc(CC2CC(=O)N(c3nc4ccccc4s3)C2=O)c1 (stereo not drawn),2%,·,i,-13%,-15,-1%
COc1cccc(-n2c(=O)c3cc(OC)c(OC)cc3n(CC(=O)Nc3ccc(F)cc3)c2=O)c1,·,2%,i,-1%,-12,-5%
CC(C)(C)OC(=O)N1CCOCCOCCNCCOCCOCC1,12%,-1%,·,1%,1,-19%
Cc1ccc(CSc2nc3cccnc3n2Cc2ccc(C(=O)NC3CCCCC3)cc2)cc1,·,-4%,?,23%,20,11µM*
CSc1ccc(C(=O)C2CCCN(C(=O)c3ccc4c(c3)OCO4)C2)cc1 (stereo not drawn),3%,4%,·,-1%,-36,·
O=C(NCc1ccccc1F)C(=O)NCC(c1cccs1)S(=O)(=O)c1cccs1 (stereo not drawn),·,?,-13%,-6%,-11,-7%
C=CCN1CC[C@]23c4c5ccc(O)c4O[C@@H]2C(=O)CC[C@]3(O)[C@H]1C5,·,·,·,-15%,·,·
CC(NC(=O)c1cccc(C(F)(F)F)c1)C(c1ccccc1)N1CCOCC1 (stereo not drawn),8%,-5%,-12%,-23%,-62*,-19%
Cc1cc(NC(=O)CSc2ccc3nnc(-c4ccc(F)cc4)n3n2)no1,?,12%,·,16%,5,·
Cc1cccc(C(=O)N2CCc3cc(CNC(=O)c4ccnn4C)ccc32)c1,·,4%,i,20µM*,4,-13%
O=C(Nc1nccs1)C1CC(=O)N(Cc2ccco2)C1 (stereo not drawn),19%,10µM*,-11%,-8%,-26,-7%
COc1cc(/C=C/C(=O)O)cc(S(=O)(=O)Nc2ccc3nc(C)sc3c2)c1OC,0%,1%,i,-1%,?,-7%
CC(C)C(=O)N1CCN(S(=O)(=O)c2ccc3ccccc3c2)CC1,?,2%,-12%,-15%,-30,-24%
CCN1/C(=C/c2ccc3cc(C)ccc3[n+]2CC)Sc2ccccc21,1.6µM*,3%,·,20µM*,-102*,·
CC1(C)COC(c2ccc(F)c([N+](=O)[O-])c2)=N1,?,50µM*,-6%,?,-32,-25%
COCCNC(=O)C1CCCN(C(=O)c2sc(-c3ccccc3)nc2C)CC1 (stereo not drawn),·,·,6%,17%,-17,-1%
CCCc1nc(SCC(=O)NCc2ccco2)c2c(=O)n(C)c(=O)n(C)c2n1,?,?,-13%,0%,11,-9%
O=C(CCl)N=c1sccn1Cc1cccc2ccccc12,3.5µM*,25µM*,·,?,-100*,·
O=C(CN1CCOCC1)Nc1cc(C(F)(F)F)ccc1Cl,-27%,-3%,-3%,-22%,-66*,-8%
CCN1CCN(CC(=O)c2ccc(C)cc2)CC1,9%,5%,·,-11%,-67*,·
CCN(CC(=O)Nc1ccc(NC(C)=O)cc1)C(=O)CSC(c1ccccc1)c1ccccc1,10µM*,-13%,·,-16%,?,·
CCc1nc2c(OCc3ccc(Cl)cc3)cccn2c1N(C)C(=O)c1ccco1,·,·,?,28µM*,-77*,?
SMILES,HCV inh,Sm TGR block,VACV mCherry inh,FMDV antiviral,HCMV inh,VACV Venus inh
C[C@@H](C(=O)NC1CCCC1)N1C(=O)N2CCc3c([nH]c4ccccc34)[C@@]2(C)C1=O,10µM*,-2%,-12%,-39%,16,-13%
CC(C)CNC(=S)N1CCC(C(=O)c2ccc3c(c2)OCCO3)CC1,?,·,·,-13%,-63*,·
CC(=O)N1CN(Cc2ccccn2)Cc2c1sc1c2CCCC1,7%,40µM*,·,-5%,20,-2%
CCc1ccc2[nH]c(=O)c(CN(CC3CCCO3)C(=S)NCc3ccco3)cc2c1 (stereo not drawn),?,-20%,·,-14%,-19,·
C/C(CCc1oc2ccc(Cl)cc2c1-c1ccc(C)o1)=N\O,?,25µM*,·,-14%,3,·
O=C1NC(=O)/C(=C/c2ccc(-c3cc(C(=O)O)ccc3Cl)o2)S1,8%,-25%,·,-16%,-11,·
Cc1ccc(S(=O)(=O)/N=C(\CCl)N2CCOCC2)cc1,10µM*,0%,?,25µM*,22,?
COC(=O)c1ccc(Cn2cnc3nc4c(cc3c2=O)CCCC4)cc1,·,0%,-8%,4%,12,-5%
Cc1ccc(NC(=O)c2ccc3c(=O)n4c(nc3c2)CCCCC4)nc1,?,-2%,-7%,-9%,-8,-8%
Cc1oc(C(C)(C)C)cc1C(=O)NCc1ccc2c(c1)OCO2,-21%,-5%,-9%,6%,12,7%
COc1ccc(Nc2nc(N3CCCCC3)nc(N3CCCCC3)n2)c(OC)c1,13%,0%,·,-23%,-16,·
CCOC(=O)c1cccc(NC(=O)NCc2ccc3c(c2)CCN3C(=O)c2ccccc2)c1,·,7%,?,40µM*,?,?
Cc1ccc(-c2nc3ncccn3c2Nc2ccccc2C)o1,-9%,40µM*,·,-18%,0,·
COc1ccc(-c2cc3c(=O)n(CC(=O)N4CCN(C)CC4)ncn3n2)cc1,17%,3%,4%,-1%,35,1%
CN(C)c1ccc(C(=O)C=Cc2ccc([N+](=O)[O-])cc2)cc1,·,·,?,-5%,-19,-23%
CC1CC(C)CN(C(=O)CSc2n[nH]c(N)n2)C1 (stereo not drawn),1%,·,·,2%,0,·
O=C(c1ccc2c3c(cccc13)CC2)C1CCCN(Cc2cccnc2)C1 (stereo not drawn),22µM*,-21%,-4%,0%,-14,-6%
COc1ccc(S(=O)(=O)N2CCCCCC2)cc1C(=O)N(C)Cc1ccccc1F,-5%,7%,-4%,21%,-24,-23%
Cc1ccc(C)c(NC(=O)c2cc(-c3cc(C)c(C)cc3O)n[nH]2)c1,?,29%,·,46%,-78*,·
CC(NC(=O)Nc1ccc(Cl)c(Cl)c1)C(c1ccccc1)N1CCOCC1 (stereo not drawn),?,-1%,·,-18%,-95*,·
CC(C)c1onc(C(=O)N2CCN(c3ccccc3)CC2)c1[N+](=O)[O-],9%,-14%,·,?,-2,·

# Screens (PubChem BioAssay)
